These entries were drawn from the full list.
PostGolgi yeast: growth inhibition of a yeast mutant, post-Golgi transport screen; AID 739; inhibition, % at 10 µM; post-Golgi transport phenotypic cell assay; actives 0.9% (n = 98,000);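 further: yeast cells grown in 1536-well plates; yeast grown about 18 h at 30C before absorbance read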
CYP2C19 inhib: human CYP2C19 inhibition | P33261 | CYP2C19 Supersomes, luciferin-H EGE luminescence, 30 min | inhibition, % at 5 µM | actives 21% (n = 96,000);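 active means CYP2C19 inhibition above a set limit at 5 µM in the primary screen, cut at about 50% in these data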;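 further: plate controls were negative control wells for no effect and 2.5 mM tranylcypromine positive control for full effect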
Target sequence (P33261 whole entry, looked up): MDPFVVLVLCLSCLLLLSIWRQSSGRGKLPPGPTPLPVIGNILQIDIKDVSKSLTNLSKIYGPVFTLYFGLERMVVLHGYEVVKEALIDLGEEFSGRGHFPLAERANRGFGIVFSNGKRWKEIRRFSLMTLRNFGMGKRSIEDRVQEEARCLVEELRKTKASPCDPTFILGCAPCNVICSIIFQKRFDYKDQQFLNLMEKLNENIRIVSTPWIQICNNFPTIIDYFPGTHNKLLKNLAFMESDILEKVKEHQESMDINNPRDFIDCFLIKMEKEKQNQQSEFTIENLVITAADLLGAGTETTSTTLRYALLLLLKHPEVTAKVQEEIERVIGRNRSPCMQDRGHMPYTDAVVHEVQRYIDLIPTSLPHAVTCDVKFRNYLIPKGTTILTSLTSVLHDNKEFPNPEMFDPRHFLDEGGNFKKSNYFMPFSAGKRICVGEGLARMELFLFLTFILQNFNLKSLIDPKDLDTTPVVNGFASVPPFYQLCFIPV
CYP2C19 activ: activators of human cytochrome P450 2C19; 96,000 tested, under 10 active; activation factor at 5 µM; recombinant CYP2C19, luciferin-H EGE luminescence; stronger effect = higher value; 0 = fully inhibited enzyme, 1 = untreated enzyme;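 active means activation factor of at least 2 at 5 µM in the primary screen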;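 further: 0 = wells with 2.5 mM tranylcypromine and 1 = vehicle-only wells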
CYP2C9 activ: CYP2C9 (human) activation | activation factor at 5 µM | P11712 | recombinant CYP2C9, luciferin-H conversion, luminescence; stronger effect = higher value; factor 1 = untreated enzyme, 0 = blocked | AID 1024 | actives 1.4% (n = 96,000);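 active means activation factor of 2 or more for CYP2C9 at a 5 µM dose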;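 further: 0 = sulfaphenazole-blocked wells and 1 = vehicle-only wells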
PostGolgi ctrl: yeast control strain growth, post-Golgi counter-screen | efflux-deficient yeast background strain, growth absorbance A615, 16 h | inhibition, % at 10 µM | actives 5% (n = 98,000)
CYP2C9 inhib: inhibitors of human CYP2C9 | P11712 | CYP2C9 Supersomes, luciferin-H conversion, luminescence | inhibition, % at 5 µM | actives 20% (n = 96,000);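 active means blocking of liver enzyme CYP2C9 beyond about 50% at 5 µM, limit read from the data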
* hit, by the source's call; x = not tested or not shown. Unless noted, no stated cut-off is given here; in the data, active means inhibition above about 30%; inactive means the rest.

SMILES | PostGolgi yeast | CYP2C19 inhib | CYP2C19 activ | CYP2C9 activ | PostGolgi ctrl | CYP2C9 inhib
CCOC(=O)C1C(=O)NC(N2CCN(Cc3ccccc3)CC2)=NC1c1ccco1 (centres undefined) | -3 | -9 | 1.1 | 0.9 | -4 | 11
CCc1cccc(NC(=O)COc2ccccc2)c1 | -5 | 52* | 0.5 | 1 | -8 | 5
COCCNC(=O)CN(Cc1ccc(Cl)cc1)S(C)(=O)=O | 1 | 16 | 0.8 | 1.1 | 2 | -12
COc1ccc(C2C3=C(CCCC3=O)Nc3nc(SCc4ccc(C(=O)O)cc4)nn32)cc1OC (centres undefined) | -5 | 29 | 0.7 | 1 | 0 | 1
Cc1nc2scc(-c3cccs3)c2c(=O)o1 | -7 | 80* | 0.2 | 0.5 | 13 | 55*
CC1CN(C(=O)CN2C(=O)c3ccccc3S2(=O)=O)CC(C)O1 (centres undefined) | -1 | 14 | 0.9 | 0.8 | 14 | 18
CCCCOc1ccccc1C1C(C(N)=O)=C(C)Nc2nnnn21 (centres undefined) | 9 | -2 | 1 | 1 | -4 | -1
CC1Cc2ccccc2N1c1ncnc2c1nnn2Cc1ccccc1 (centres undefined) | 10 | 47 | 0.5 | 0.4 | 42* | 65*
CCn1c(SCC(=O)N2CCCCC2C)nnc1-c1ccc(S(=O)(=O)N2CCN(C)CC2)cc1 (centres undefined) | -1 | 2 | 1 | 0.9 | -2 | 6
CCN(CC)C(=O)CSc1nc2c(sc(=S)n2Cc2ccco2)c(=O)n1-c1ccccc1 | 7 | 36 | 0.6 | 0.5 | 11 | 52*
CN(C)C(=O)N1CCC(C(=O)NCc2ccc(F)cc2)CC1 | -13 | 5 | 1 | 1 | 2 | -3
CCOC(=O)C1CCN(Cc2cnc(Oc3ccc(OC)cc3)s2)CC1 | 6 | 8 | 0.9 | 0.9 | -2 | 12
Cc1cc(=O)oc2c1c(C)nn2-c1ccc(C(=O)OC(C)C)cc1 | x | 14 | 0.9 | 0.8 | x | 24
COc1ccc(C(=O)COC(=O)CN2CC(=O)Oc3ccccc32)cc1Br | -14 | 38 | 0.6 | 0.5 | -3 | 46
O=C(COc1ccc(-n2cnnn2)cc1)NC(=O)NCc1ccccc1 | -8 | 17 | 0.8 | 0.8 | 11 | 16
COc1ccc(NS(=O)(=O)c2cccc(-c3nnc4n3CCCCC4)c2)cc1 | 1 | 44 | 0.6 | 0.2 | 3 | 82*
Cn1c(COc2ccccc2)nnc1SCCC(=O)Nc1ccccc1 | -8 | 74* | 0.3 | 0.1 | 10 | 88*
CCN(CC)S(=O)(=O)c1ccc(C(=O)Nc2cccc(C)c2)cc1 | -4 | 55* | 0.4 | 0.5 | 7 | 55*
CCCOc1c(Br)cc(/C=N/O)cc1OC | -8 | 23 | 0.8 | 1.1 | 26 | -7
O=C(CSCc1ccccc1Cl)NN1C(=O)c2ccccc2C1=O | 0 | 49 | 0.5 | 0.5 | -1 | 51*
O=C(CCl)N(c1ccccc1)c1c[nH]c2ccccc12 | 17 | 44 | 0.6 | 0.1 | 18 | 95*
CC1CC(OCC(O)CN2CCN(Cc3ccccc3)CC2)CC(C)(C)C1 (centres undefined) | 83* | x | x | x | 32* | x
COc1ccc2c(COC(=O)c3n[nH]c4ccccc34)cc(=O)oc2c1 | 13 | 17 | 0.8 | 0.4 | 20 | 56*
COC(CNC(=O)C1CC(=O)N(CCc2ccccc2)C1)OC (centres undefined) | -5 | -7 | 1.1 | 1 | 9 | -2
O=C(c1ccc2c(c1)OCO2)N(c1ccc(F)cc1)C1C=CS(=O)(=O)C1 (centres undefined) | -2 | 12 | 0.9 | 1 | 2 | 1
SMILES | PostGolgi yeast | CYP2C19 inhib | CYP2C19 activ | CYP2C9 activ | PostGolgi ctrl | CYP2C9 inhib
CN1c2ccccc2-c2nc3ccccc3n2C1c1ccncc1 (centres undefined) | -4 | 96* | 0 | 0 | 15 | 95*
O=C(CSc1nnc(Cc2cccs2)n1-c1ccc(Cl)cc1)NCc1ccc2c(c1)OCO2 | -1 | 35 | 0.6 | 0.5 | 12 | 54*
CCOC(=O)n1c(=O)n(Cc2ccccc2Cl)c2ccccc21 | 8 | 85* | 0.2 | 0.5 | 47* | 48
Cc1ccc(-c2nnc(N3CCN(c4ccccn4)CC3)c3ccccc23)cc1 | 0 | 46 | 0.5 | 0.7 | 57* | 32
CCN(CC)CCCNC(=O)c1cn(CCOC)c(=O)c2c1c1ccccc1n2C | -11 | 1 | 1 | 1 | 13 | 4
CC(C)(C)C(=O)Nc1ccc(C(=O)NNC(=O)Cc2ccccc2)cc1 | -1 | -8 | 1.1 | 1.3 | 4 | -25
CCn1c(SCC(=O)Nc2ccc3c(c2)OCO3)nc2c1c(=O)n(C)c(=O)n2C | -1 | 15 | 0.8 | 0.6 | 0 | 37
COC(=O)CC(NS(=O)(=O)c1cccs1)c1ccccc1Cl (centres undefined) | -9 | 94* | 0.1 | 0.5 | -5 | 48
CCOc1ccc(NC(=S)N(Cc2ccc(Cl)cc2)Cc2ccco2)cc1 | -4 | 34 | 0.7 | 0.5 | 7 | 47
O=S(=O)(Nc1cccnc1Cl)c1ccc2c(c1)OCCO2 | -3 | 22 | 0.8 | 0.8 | 21 | 20
O=C(N/N=C/c1ccc(-c2cccc(C(F)(F)F)c2)o1)c1ccccc1Br | 0 | -13 | 1.1 | 1.2 | 8 | -20
CCOc1cccc2cc(C(=O)NCc3cccnc3)c(=O)oc12 | -6 | -10 | 1.1 | 1.1 | 6 | -7
COc1ccc(NC(=O)CN2CCN(C3c4ccccc4-c4ccccc43)CC2)c(OC)c1 | 3 | 88* | 0.1 | 0 | 68* | 97*
CC1CCCCC1NC(=O)c1ccc(S(=O)(=O)NCc2ccco2)cc1 (centres undefined) | -3 | x | x | x | -3 | x
Cc1nc(NCCO)c(C#N)c2c1COC(C)(C)C2 | 3 | -8 | 1.1 | 1 | 19 | -2
Cc1ccc(Nc2nnns2)cc1C | -5 | 40 | 0.6 | 0.7 | 14 | 34
CCCn1nnc(NC(=O)c2cc3ccccc3o2)n1 | -1 | 10 | 0.9 | 0.9 | -5 | 14
Cn1c(SCc2ccccc2)nnc1-c1cccs1 | -1 | 41 | 0.6 | 1.1 | 7 | -8
CCOc1ccccc1NC(=O)CSc1ncnc2c1oc1ccccc12 | 13 | 4 | 1 | 0.1 | 26 | 85*
CC(=O)c1cn(CC(=O)NCc2cccnc2)c2ccccc12 | -4 | 77* | 0.2 | 0.2 | 5 | 83*
O=C(c1ccc(-c2nnc(Nc3cccc(Cl)c3)c3ccccc23)cc1)N1C[C@H]2C[C@H](C1)c1cccc(=O)n1C2 | 0 | 16 | 0.8 | 0.7 | 11 | 30
CCn1cc(C2=NOC(C(=O)Nc3cc(OC)c(Cl)cc3OC)C2)c(C)n1 (centres undefined) | -1 | 30 | 0.7 | 1.1 | 4 | -12
COc1ccc(N(CC(=O)NCCSC2CCCCC2)S(C)(=O)=O)c(OC)c1 | 4 | 22 | 0.8 | 1.9 | 7 | -91
O=C(CSC1=NCCS1)N1CCc2ccccc21 | 6 | 49 | 0.5 | 0.4 | 6 | 63*
COc1ccc(N2CC(C(=O)Nc3ccccc3C(=O)NCc3ccco3)CC2=O)cc1 (centres undefined) | -1 | 66* | 0.3 | 0.2 | 4 | 84*
CCc1n[nH]c2c1/C(=N/O)CCC2 | -3 | -14 | 1.1 | 1.2 | 3 | -18

High-throughput results: PubChem, several laboratories
